Dicer inh – human Dicer pre-microRNA cleavage inhibition; 47,000 compounds, 6% hits; AID 1347074; cat-ELCCA pre-miR-21 Dicer processing, chemiluminescence; stronger effect = higher value; z-score at 25 µM; Q9UPY3; in the data active = z-score above about 3, passing the limit was not always enough;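 also: plate controls were vehicle for no effect and no enzyme for full effect; higher signal means more uncleaved substrate so more Dicer inhibition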
Active calls of the source: *. Only a selection was taken, and hits are over-represented in it overall.

SMILES | Dicer inh
CC1CCN(c2nc3ccccc3nc2SCC(=O)N2CCN(C3CCCC3)CC2)CC1 | 2
O=C1NNC(c2ccccc2)C1c1ccccc1 (centres undefined) | 3.5*
CCCCN1C(=O)C(O)(CC(=O)c2cccnc2)c2cc(Br)ccc21 (centres undefined) | 1.9
Cc1ncc(S(=O)(=O)c2ccc(Cl)cc2)c(N)n1 | -1.6
O=C1CC(N2CCN(c3ccccc3)CC2)C=C1Nc1ccccc1 (centres undefined) | 4*
O=C(Nc1nc2n(n1)C(c1ccc(F)cc1)C=C(c1ccc(Cl)cc1)N2)c1cccs1 (centres undefined) | 17*
COC(=O)C1=C(C)NC2=C(C(=O)CC(c3ccccc3)C2)C1c1cccnc1 (centres undefined) | 0.96
COC(=O)c1sc(N2C(=O)c3oc4ccccc4c(=O)c3C2c2cccc(Cl)c2)nc1C (centres undefined) | 1.8
O=C(Nc1ncc2c(n1)CC(c1ccccc1)CC2=O)c1ccco1 (centres undefined) | 4.2*
Cc1nc(C(=O)N/N=C/c2[nH]ncc2Cl)cs1 | -0.33
CSc1nsc(SC)c1C(=O)Nc1nn(C)c2cccc(F)c12 | 0.56
COc1cccc(-c2nc(-c3ccccc3)no2)c1OC | -0.58
COCC1=C(C(=O)OC)C(c2cccs2)n2ncnc2N1 (centres undefined) | 2.1
CCOC(=O)/C=C(\C)Nc1ccc(Cl)cc1 | 0.2
CS/C(=C(/C#N)S(=O)(=O)C(C)C)N1CCCC1 | -1.2
CC(C)(C)c1ccc(C2c3c(oc4ccccc4c3=O)C(=O)N2c2nccs2)cc1 (centres undefined) | -1
CN(C)/C=C1\C(=O)c2ccccc2N(Cc2ccc(Cl)c(Cl)c2)S1(=O)=O | -0.58
CCOc1cc(C2c3c(oc4ccc(F)cc4c3=O)C(=O)N2Cc2ccc(C)cc2)ccc1O (centres undefined) | 1.7
C/S(=N\S(=O)(=O)c1cccc2nsnc12)c1ccc(C(F)(F)F)cn1 (centres undefined) | -0.96
COC(=O)/C(C#N)=C\c1cccn1-c1ccc(-n2nc(C)cc2C)cc1 | -0.55
CCS(=O)(=O)c1ccc(O)c(NC(=O)c2ccccc2C(=O)O)c1 | 2.2
Cc1ccccc1CN1C(=O)C(O)(CC(=O)c2ccco2)c2cc(Cl)ccc21 (centres undefined) | 2.3
CC1CN(C(=S)Nc2cccc3ccccc23)CC(C)O1 (centres undefined) | -1.5
NC(=O)c1sc(-c2ccc(Cl)cc2)cc1NS(=O)(=O)c1cc(C(F)(F)F)cc(C(F)(F)F)c1 | 3.7*
CC(=O)c1ccc(C#CCOC(=O)c2ccc(C(F)(F)F)cc2)s1 | -2.7
SMILES | Dicer inh
Cc1cc(-n2c(=S)[nH]c3sc(C)c(C)c3c2=O)n(-c2ccccc2)n1 | 3.2*
CN(C)c1ccc(C2N3CC4(C)CN2CC(C)(C3)C4O)cc1 (centres undefined) | -1.4
CC(C)(C)n1ccc(-c2cc(F)cc(F)c2O)n1 | 0.92
Cc1c(NS(=O)(=O)c2ccc(F)cc2)c(=O)n(-c2ccccc2)n1C | 0.64
Cc1onc(-c2c(Cl)cccc2Cl)c1NC(=O)N1CCc2sccc2C1C (centres undefined) | 1.2
Cc1nc(N2CCOCC2)c2sc(=S)n(-c3ccccc3)c2n1 | -1.1
CCOC(=O)c1oc2ccccc2c1CO | -0.55
CCOC(=O)c1cncc(C#CCOC(=O)Nc2ccc(Cl)cc2)c1 | 91
O=C(Nc1nc(-c2ccc(OC(F)(F)F)cc2)no1)NN1CCCCC1 | 0.73
Oc1ccccc1/C=C/c1nc(-c2ccccc2O)n(-c2ccccc2)n1 | 11*
CCc1ccc(C2C(C(=O)OC)=C(C)Nc3nc4ccccc4n32)cc1 (centres undefined) | -0.91
CCC/C(O)=C(/C=Nc1ccccc1C(=O)OC)C(=O)OCC | 3.2*
COC(=O)c1ccc(CN2C(=O)C(=O)c3ccccc32)o1 | 3.7*
COc1ccccc1Nc1nc(N)nc(CN2CCCCC2)n1 | 5.3*
Fc1ccccc1-c1nn2c(Cc3ccccc3)nnc2s1 | 0.65
O=c1cc(CSc2ccc(Cl)cc2)[nH]n1-c1ccccc1 | 35
CN1CCN(CCCCC(=O)O)CC1 | 4*
Cc1oc(S(=O)(=O)N2CCCC2)cc1-c1nc(-c2ccc(F)cc2)no1 | -0.62
CN(c1cnn(-c2ccccc2)c(=O)c1Cl)n1cccc1 | -0.91
COC(=O)CCC(=O)Nc1ccc(C)cc1 | -0.19
CN(C)/C=N/S(=O)(=O)c1ccc(Oc2c(Cl)cccc2[N+](=O)[O-])cc1 | -0.03
Cc1ccc(C(O)c2cccnc2)o1 (centres undefined) | 1.7
CC(C)NC(=O)NCc1c(F)cccc1Cl | 2.6
O=C1OC(c2ccccc2)=N/C1=C/c1cccs1 | -0.63
Cc1c(-c2ccnn2C(=O)Nc2ccc(Cl)cc2)cnn1-c1ccccc1 | -1.1
SMILES | Dicer inh
C=C(C)CC1C(=O)N(S(=O)(=O)c2ccc(Cl)cc2)N=C1C (centres undefined) | -1.6
CCC(C)OC(=O)COc1ccc2c(=O)c(Oc3cc(C)ccc3C)coc2c1 (centres undefined) | 7.7
NC(=O)C1CCN(C(=O)CSc2ncccn2)CC1 | 3.6*
Cc1cc(=O)oc2cc(NS(=O)(=O)c3ccccc3)ccc12 | 1.4
Cc1ccc(-c2nc(S(=O)(=O)c3ccc(C)cc3)c(N3CCOCC3)o2)cc1 | -2.8
CCCN1C(=O)C(O)(CC(=O)c2ccc(C)s2)c2ccccc21 (centres undefined) | -0.54
CC1CCN(c2nc3ccccc3nc2SCC(=O)NCC2CCCO2)CC1 (centres undefined) | 1.6
CSc1ccc(Cl)cc1NC(=O)c1ccco1 | 0.39
COc1ccc(Br)cc1C1Nc2ccc(C)cc2-c2cc(C)nn21 (centres undefined) | 3.5*
O=C(Nc1ccc2oc(-c3cccc4c(Br)cccc34)nc2c1)c1cccnc1 | -0.75
COc1ccc(S(=O)(=O)N2c3ccc(C)cc3C(C)=CC2(C)C)cc1 | -1
CC(C)c1ccc(C2Oc3ccccc3C=C2[N+](=O)[O-])cc1 (centres undefined) | 0.94
Clc1ccccc1-c1ccc(-c2nn3c(-c4ccco4)nnc3s2)o1 | 0.62
O=S(=O)(CCS(=O)(=O)Cc1ccc(Cl)cc1)CCS(=O)(=O)Cc1ccc(Cl)cc1 | 0.85
COc1ccc2nc3c(cc2c1)c(=O)n(-c1ccccc1)c1c3c(=O)n(C)c(=O)n1C | 1.7
N=c1ncn(CC(O)CO)c2nc(N3CCOCC3)[nH]c12 (centres undefined) | 2.2
O=C(N1CCCC1)C1(c2ccccc2)CCOCC1 | 3*
CC(Sc1nc(-c2ccccc2)cc(C(F)(F)F)n1)C(=O)O (centres undefined) | 1
Fc1ccc(-n2nnnc2-c2cnn(-c3ccccc3Cl)c2C(F)(F)F)cc1 | -1.6
O=c1[nH]c2sc(-c3ccccc3)cc2c(=O)n1-c1ccccc1 | 2.1
